Measurements from PubChem BioAssay (Tox21).
Records with an inconclusive call do not appear. Active and inactive are the calls of the source. Unless noted, the call rests on the fitted dose curve; in most records, active means well fitted curve in the direction sought with a large enough effect in the repeat runs; inconclusive means weak or mixed curves; inactive means no such curve, though single readings can be large; an effect the other way counts as inactive or inconclusive.

Legend:
[1] = qHTS assay to identify aromatase inhibitors - cell viability counter screen (AID 743084);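 further: cells stimulated with testosterone during compound exposure; nearly all actives have a fitted effect of over 55% in size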
[2] = molecular target: Aryl hydrocarbon receptor (Homo sapiens) (UniProt P35869); assay: qHTS assay to identify small molecule that activate the aryl hydrocarbon receptor (AhR) signaling pathway (AID 743085); further: nearly all actives have a fitted effect of over 15% in size; further: potency means the concentration at half of the fitted maximal effect;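 on activation: HG2L7.5c1 human HepG2 liver cells with stably integrated DRE-driven firefly reporter; series mostly up to about 70 µM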
Outline: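 24 h compound exposure, 37C, HepG2-derived HG2L7.5c1 cells with DRE-responsive luciferase. Readouts: fluorescence viability, then luminescence at room temperature after 30 min.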

[3] = qHTS assay to identify small molecule that activate the aryl hydrocarbon receptor (AhR) signaling pathway - cell viability counter screen (AID 743086);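 further: HepG2 liver cells carrying the AhR DRE luciferase reporter; series mostly up to about 70 µM; nearly all actives have a fitted effect of over 45% in size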
Outline: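 HepG2-AhR-luc (HG2L7.5c1) cells, 4000/well, were preincubated 5 h at 37C, exposed to compound in qHTS format for 24 hr at 37C, then given CellTiter-Fluor for 30 min; viability was read as fluorescence in the reporter wells.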

[4] = molecular target: Peroxisome proliferator-activated receptor gamma (Homo sapiens) (UniProt P37231); assay: qHTS assay to identify small molecule agonists of the peroxisome proliferator-activated receptor gamma (PPARg) signaling pathway (AID 743094; active means well fitted activation curve with a large enough effect in the signal ratio in the repeat runs, not every such curve was filed as active; the % refers to the signal ratio)
Outline: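 Agonism was assessed in a beta-lactamase reporter system, HEK293H cells with a stably integrated UAS-bla construct under PPARg control; the 17 h treatment at 37C preceded a 1 h room-temperature FRET substrate read.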

[5] = qHTS assay for small molecule agonists of the antioxidant response element (ARE) signaling pathway (AID 743202; active means well fitted activation curve with a large enough effect in the signal ratio in the repeat runs, not every such curve was filed as active; the % refers to the signal ratio; further: potency means the concentration at half of the fitted maximal effect)
Outline: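 Following a 16 h, 37 C exposure of reporter HepG2 cells (ARE-driven beta-lactamase, 2,000 cells/well) to compounds, FRET substrate was applied for 2 h at room temperature and fluorescence intensity recorded.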

[6] = qHTS assay for small molecule agonists of the antioxidant response element (ARE) signaling pathway - cell viability counter screen (AID 743203; calls by dose curve; further: nearly all actives have a fitted effect of over 55% in size)
Outline: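 ATP content via CellTiter-Glo luminescence served as the viability measure. Cells: ARE-bla HepG2, 2,000 per well. Exposure: 16 hrs, 37C/5% CO2.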

[7] = qHTS assay for small molecule activators of the heat shock response signaling pathway - cell viability counter screen (AID 743209); further: nearly all actives have a fitted effect of over 50% in size
Outline: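 Compounds dissolved in DMSO were added to overnight-plated HSE-bla HeLa cells and left 5 h at 37 C. Cell viability was quantified by luminescence using CellTiter-Glo.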

[8] = qHTS assay for small molecule activators of the heat shock response signaling pathway (AID 743210; active means well fitted activation curve with a large enough effect in the signal ratio in the repeat runs, with a control signal flat, not every such curve was filed as active; the % refers to the signal ratio; further: series mostly up to about 63 µM)
Outline: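 Heat shock element–beta-lactamase HeLa reporter cells; qHTS with compounds for 5 h at 37 C; detection by FRET substrate fluorescence after 2.5 h at RT.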

[9] = molecular target: Peroxisome proliferator-activated receptor gamma (Homo sapiens) (UniProt P37231); assay: qHTS assay to identify small molecule antagonists of the peroxisome proliferator-activated receptor gamma (PPARg) signaling pathway (AID 743191; calls by dose curve; further: series mostly up to about 63 µM; nearly all actives have a fitted effect of over 30% in size)
Outline: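 GeneBLAzer PPARg UAS-bla HEK293H cells carrying a UAS-driven beta-lactamase reporter were plated at 3000 cells/well, preincubated 5 h at 37C, then given compound for 17 h at 37C; LiveBLAzer B/G FRET substrate was read after 1 h at room temperature.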

[10] = qHTS assay to identify small molecule antagonists of the peroxisome proliferator-activated receptor gamma (PPARg) signaling pathway - cell viability counter screen (AID 743194); further: nearly all actives have a fitted effect of over 55% in size
Outline: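 PPARg-UAS-bla HEK293H cells were plated, rested 5 h at 37 C, then treated with compounds plus rosiglitazone (50 nM final) for 17 h at 37 C; viability was then read by CellTiter-Glo luminescence after 30 min at room temperature.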

Measured: Potency

Sequence of Aryl hydrocarbon receptor (Homo sapiens) (P35869 whole entry, looked up): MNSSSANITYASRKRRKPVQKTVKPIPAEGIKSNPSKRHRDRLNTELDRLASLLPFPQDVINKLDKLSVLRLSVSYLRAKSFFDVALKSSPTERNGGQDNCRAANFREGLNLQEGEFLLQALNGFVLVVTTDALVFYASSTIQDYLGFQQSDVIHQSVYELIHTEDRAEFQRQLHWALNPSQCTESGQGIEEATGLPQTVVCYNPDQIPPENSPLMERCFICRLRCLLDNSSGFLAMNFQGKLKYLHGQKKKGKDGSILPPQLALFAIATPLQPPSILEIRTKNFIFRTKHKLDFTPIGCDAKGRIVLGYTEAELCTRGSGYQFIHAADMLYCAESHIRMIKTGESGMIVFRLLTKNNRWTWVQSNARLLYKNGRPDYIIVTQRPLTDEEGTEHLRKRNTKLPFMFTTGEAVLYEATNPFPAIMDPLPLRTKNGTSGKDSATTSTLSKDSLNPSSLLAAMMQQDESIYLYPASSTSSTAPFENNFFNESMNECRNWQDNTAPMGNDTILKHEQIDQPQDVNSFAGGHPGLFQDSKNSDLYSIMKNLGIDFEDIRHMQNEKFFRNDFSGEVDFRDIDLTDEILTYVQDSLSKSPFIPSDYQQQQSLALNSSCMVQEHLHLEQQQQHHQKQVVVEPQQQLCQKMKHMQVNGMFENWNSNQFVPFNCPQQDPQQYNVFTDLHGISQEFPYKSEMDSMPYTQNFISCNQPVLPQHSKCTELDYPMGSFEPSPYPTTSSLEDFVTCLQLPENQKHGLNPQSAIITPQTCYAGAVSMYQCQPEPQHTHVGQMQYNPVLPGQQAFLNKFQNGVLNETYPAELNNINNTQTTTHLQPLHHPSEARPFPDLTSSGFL
Sequence of Peroxisome proliferator-activated receptor gamma (Homo sapiens) (P37231 whole entry, looked up): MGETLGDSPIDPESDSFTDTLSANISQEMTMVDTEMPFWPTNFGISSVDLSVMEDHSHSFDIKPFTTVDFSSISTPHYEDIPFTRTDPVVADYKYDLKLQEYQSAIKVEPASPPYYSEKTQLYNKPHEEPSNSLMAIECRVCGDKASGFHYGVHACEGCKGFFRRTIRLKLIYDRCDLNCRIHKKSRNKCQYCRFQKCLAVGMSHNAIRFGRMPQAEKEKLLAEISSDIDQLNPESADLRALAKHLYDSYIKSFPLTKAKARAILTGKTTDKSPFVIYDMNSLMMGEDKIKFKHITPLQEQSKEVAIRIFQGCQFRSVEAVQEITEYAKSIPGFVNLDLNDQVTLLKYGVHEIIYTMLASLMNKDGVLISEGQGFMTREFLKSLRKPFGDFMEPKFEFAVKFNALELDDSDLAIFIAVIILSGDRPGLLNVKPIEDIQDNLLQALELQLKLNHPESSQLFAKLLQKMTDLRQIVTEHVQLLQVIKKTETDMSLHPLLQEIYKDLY

O=C(OCCCCCOC(=O)c1ccccc1)c1ccccc1
inactive: [1] | [2] | [3] | [4] | [5] | [6] | [7] | [8]

CC(C)(C)c1ccc(CCC=O)cc1
inactive: [1] | [2] | [3] | [9] | [10] | [5] | [6] | [7] | [8]

CC(C)Oc1ccccc1O
inactive: [1] | [2] | [3] | [4] | [10] | [5] | [6] | [7] | [8]

CC(C)=CCC[C@H](C)CCO
inactive: [1] | [2] | [3] | [4] | [10] | [5] | [6] | [7] | [8]

CC(CN=Cc1ccccc1O)N=Cc1ccccc1O (configuration not stated)
inactive: [1] | [3] | [4] | [9] | [10] | [6] | [7] | [8]
active: [2] 27.3 µM

O=C(O)c1ccc(O)c(O)c1
inactive: [1] | [2] | [3] | [4] | [10] | [5] | [6] | [7] | [8]

C[C@H](CN1CCCC1)C(=O)c1ccc(C(F)(F)F)cc1
inactive: [1] | [2] | [3] | [4] | [10] | [6] | [7] | [8]

CCCCCCOC(=O)c1ccccc1
inactive: [1] | [2] | [3] | [4] | [9] | [10] | [6] | [7] | [8]

O=[N+]([O-])c1cccc(I)c1
inactive: [1] | [2] | [3] | [9] | [10] | [5] | [6] | [7] | [8]

COc1cc(CNC(=O)CCCC/C=C/C(C)C)ccc1O
active: [5] 47.3 µM
inactive: [1] | [2] | [3] | [4] | [10] | [6] | [7] | [8]

CCc1ccc2c(c1)C(=O)c1ccccc1C2=O
active: [2] 27.3 µM | [5] 34.4 µM
inactive: [1] | [3] | [4] | [10] | [7] | [8]

CC1(C)CC(=O)CC(C)(C)N1
inactive: [1] | [2] | [3] | [4] | [9] | [5] | [7] | [8]

O=C(O)c1cc(C(=O)O)cc([N+](=O)[O-])c1
inactive: [1] | [2] | [3] | [4] | [10] | [5] | [7] | [8]

Cc1c(Cl)cccc1Nc1ccccc1C(=O)O
active: [5] 26.6 µM
inactive: [1] | [2] | [3] | [4] | [10] | [6] | [7] | [8]

CCCCCCCCCCCCSCCOCCO
inactive: [1] | [2] | [3] | [4] | [10] | [5] | [6] | [7] | [8]

CC(=O)c1ccc(Cl)c(Cl)c1Cl
inactive: [1] | [2] | [3] | [4] | [10] | [5] | [6] | [7] | [8]

C=C(C)C(=O)OCCCCCCCCCCOC(=O)C(=C)C
inactive: [1] | [2] | [3] | [9] | [10] | [5] | [6] | [7]

CC(C(=O)O)c1ccc2c(c1)Cc1cccnc1O2 (configuration not stated)
inactive: [1] | [2] | [3] | [4] | [10] | [5] | [6] | [7] | [8]

CCCc1nc(C)c2c(=O)[nH]c(-c3cc(S(=O)(=O)N4CCN(CC)CC4)ccc3OCC)nn12
inactive: [1] | [2] | [3] | [4] | [9] | [6] | [7] | [8]

NCCOCCOCCN
inactive: [1] | [2] | [3] | [9] | [10] | [6] | [7]
active: [5] 48.6 µM

CC(=O)Oc1cccc2c1C(=O)c1c(OC(C)=O)cc(C(=O)O)cc1C2=O
active: [5] 15 µM
inactive: [1] | [2] | [3] | [4] | [10] | [6] | [8]

CCOC(=O)CC(O)(CC(=O)OCC)C(=O)OCC
inactive: [1] | [2] | [3] | [4] | [9] | [10] | [7] | [8]

COc1ccc(/C=C/S(=O)(=O)NC(=O)c2ccc(C)cc2Cl)cc1
inactive: [1] | [2] | [3] | [4] | [10] | [5] | [6] | [7] | [8]

CC(C)CC(C)(C)C
inactive: [1] | [2] | [3] | [4] | [10] | [5] | [6] | [7] | [8]

Clc1cccc(C(c2ccc3nc[nH]c3c2)n2ccnc2)c1 (configuration not stated)
inactive: [1] | [3] | [4] | [10] | [5] | [6] | [7] | [8]
active: [2] 2.66 µM

C=CC(O)CCCCC (configuration not stated)
inactive: [1] | [2] | [3] | [4] | [10] | [5] | [6] | [7] | [8]

O=C(O)c1ccncc1
inactive: [1] | [2] | [3] | [4] | [5] | [6] | [7] | [8]
